Laboratory results published in PubChem BioAssay (EPA / NIEHS).
Results filed as inconclusive are left out. The source made the active and inactive calls. The calls were made as follows: active = hit-call score of the fitted dose curve at least 0.9, where 1 is the maximum; inconclusive = response in the unintended direction; inactive = score below 0.9.

What follows are molecules tested against human Colony Stimulating Factor 1 Receptor (CSF1R), CSF1R (gene 1436) (UniProt P07333) (assay: NVS_ENZ_hCSF1R: NovaScreen (NVS) Enzymatic Assay for human Colony Stimulating Factor 1 Receptor (CSF1R) (AID 2283150)).
How it was run: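 Compounds screened in duplicate at 25 uM, then concentration-response (top 50 uM) for those passing threshold such as 30% inhibition; recombinant CSF1R activity measured 1 h post-dosing via fluorescent substrate/product mobility-shift separation, loss of signal versus DMSO.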

Chain of human Colony Stimulating Factor 1 Receptor (CSF1R), CSF1R (gene 1436) (P07333 whole entry, looked up): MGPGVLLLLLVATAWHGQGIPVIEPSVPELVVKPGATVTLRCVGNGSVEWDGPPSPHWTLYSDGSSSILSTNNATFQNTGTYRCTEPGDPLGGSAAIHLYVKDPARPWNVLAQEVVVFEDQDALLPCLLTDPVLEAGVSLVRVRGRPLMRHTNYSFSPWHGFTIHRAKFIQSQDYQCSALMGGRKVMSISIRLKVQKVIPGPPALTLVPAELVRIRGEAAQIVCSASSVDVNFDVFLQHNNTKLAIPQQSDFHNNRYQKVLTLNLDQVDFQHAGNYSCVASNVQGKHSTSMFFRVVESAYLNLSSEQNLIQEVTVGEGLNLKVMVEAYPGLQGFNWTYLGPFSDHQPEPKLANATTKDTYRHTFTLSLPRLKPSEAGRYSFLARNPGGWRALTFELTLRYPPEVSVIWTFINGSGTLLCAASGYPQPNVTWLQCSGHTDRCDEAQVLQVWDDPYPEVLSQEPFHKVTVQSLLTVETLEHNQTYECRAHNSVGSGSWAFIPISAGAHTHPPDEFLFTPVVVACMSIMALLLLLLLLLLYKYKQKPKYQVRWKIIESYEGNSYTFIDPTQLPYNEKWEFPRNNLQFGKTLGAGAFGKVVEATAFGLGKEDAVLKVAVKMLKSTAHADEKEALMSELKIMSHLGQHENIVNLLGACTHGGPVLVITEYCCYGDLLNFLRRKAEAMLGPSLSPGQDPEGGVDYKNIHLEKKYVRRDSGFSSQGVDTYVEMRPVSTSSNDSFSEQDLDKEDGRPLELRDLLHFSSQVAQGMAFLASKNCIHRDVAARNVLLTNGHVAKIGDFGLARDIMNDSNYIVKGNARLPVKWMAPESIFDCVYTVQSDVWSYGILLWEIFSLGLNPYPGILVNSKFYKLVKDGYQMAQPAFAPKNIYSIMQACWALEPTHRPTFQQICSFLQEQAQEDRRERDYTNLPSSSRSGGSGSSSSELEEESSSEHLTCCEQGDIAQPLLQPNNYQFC

SMILES | outcome
O=C(O)C(F)(F)C(F)(F)C(F)(F)C(F)(F)C(F)(F)C(F)(F)C(F)(F)C(F)(F)F | inactive
O=S(=O)(O)C(F)(F)C(F)(F)C(F)(F)C(F)(F)C(F)(F)C(F)(F)F | inactive
ClC1=C(Cl)[C@]2(Cl)[C@@H]3[C@@H]4C[C@@H]([C@H]5O[C@@H]45)[C@@H]3[C@@]1(Cl)C2(Cl)Cl | inactive
CC1=C2C[C@H]3[C@@H](CC=C4C[C@@H](O)CC[C@@]43C)[C@@H]2CC[C@]12O[C@@H]1C[C@H](C)CN[C@H]1[C@H]2C | inactive
C1CC2OC2CC1C1CO1 (stereo not given) | inactive
Oc1ccc(C(c2ccc(O)cc2)(C(F)(F)F)C(F)(F)F)cc1 | inactive
CCCN(CCC)N=O | inactive

What follows are molecules tested against human Epidermal Growth Factor Receptor (EGFR), EGFR (gene 1956) (UniProt P00533) (assay: NVS_ENZ_hEGFR: NovaScreen (NVS) Enzymatic Assay for human Epidermal Growth Factor Receptor (EGFR) (AID 2283151)).
How it was run: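 Cell-free kinase assay, fluorescence plus electrophoretic mobility shift separating substrate and product, read 1 hour after dosing; loss of signal vs DMSO. Duplicate screen at 25 uM, then concentration-response to 50 uM.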

Chain of human Epidermal Growth Factor Receptor (EGFR), EGFR (gene 1956) (P00533 whole entry, looked up): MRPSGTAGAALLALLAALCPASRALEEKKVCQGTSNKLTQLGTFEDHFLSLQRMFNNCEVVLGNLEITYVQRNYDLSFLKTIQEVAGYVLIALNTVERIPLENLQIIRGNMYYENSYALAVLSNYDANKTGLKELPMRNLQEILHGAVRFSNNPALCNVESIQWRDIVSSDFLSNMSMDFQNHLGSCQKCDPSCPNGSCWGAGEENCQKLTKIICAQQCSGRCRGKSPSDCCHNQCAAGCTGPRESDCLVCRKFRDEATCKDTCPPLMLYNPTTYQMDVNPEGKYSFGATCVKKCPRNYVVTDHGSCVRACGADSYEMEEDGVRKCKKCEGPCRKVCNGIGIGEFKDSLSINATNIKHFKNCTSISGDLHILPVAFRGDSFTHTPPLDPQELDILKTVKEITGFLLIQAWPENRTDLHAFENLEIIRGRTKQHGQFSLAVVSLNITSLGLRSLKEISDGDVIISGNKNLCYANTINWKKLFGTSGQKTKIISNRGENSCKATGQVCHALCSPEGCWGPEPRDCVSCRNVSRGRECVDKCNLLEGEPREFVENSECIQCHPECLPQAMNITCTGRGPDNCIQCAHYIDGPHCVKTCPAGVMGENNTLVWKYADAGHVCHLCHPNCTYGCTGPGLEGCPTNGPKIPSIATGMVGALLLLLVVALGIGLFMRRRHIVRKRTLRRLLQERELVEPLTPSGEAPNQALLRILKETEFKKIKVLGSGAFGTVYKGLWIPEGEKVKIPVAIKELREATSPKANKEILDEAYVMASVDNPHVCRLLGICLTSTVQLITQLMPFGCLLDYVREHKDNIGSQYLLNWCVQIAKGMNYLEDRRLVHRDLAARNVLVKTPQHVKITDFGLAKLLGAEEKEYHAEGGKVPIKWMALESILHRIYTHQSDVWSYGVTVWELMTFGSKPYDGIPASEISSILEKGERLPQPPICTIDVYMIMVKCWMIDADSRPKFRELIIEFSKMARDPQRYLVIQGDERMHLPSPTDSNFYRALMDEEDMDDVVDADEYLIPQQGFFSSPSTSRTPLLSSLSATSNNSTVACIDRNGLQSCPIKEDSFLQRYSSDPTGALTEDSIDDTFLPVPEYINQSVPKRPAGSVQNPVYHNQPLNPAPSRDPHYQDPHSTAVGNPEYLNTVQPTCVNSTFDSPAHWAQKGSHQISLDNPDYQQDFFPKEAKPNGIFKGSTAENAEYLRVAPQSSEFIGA

SMILES | outcome
O=C(O)C(F)(F)C(F)(F)C(F)(F)C(F)(F)C(F)(F)C(F)(F)C(F)(F)C(F)(F)F | inactive
O=C(O)C(F)(F)C(F)(F)C(F)(F)C(F)(F)C(F)(F)F | inactive
CC1=C2C[C@H]3[C@@H](CC=C4C[C@@H](O)CC[C@@]43C)[C@@H]2CC[C@]12O[C@@H]1C[C@H](C)CN[C@H]1[C@H]2C | inactive
